Compounds without any hit were thinned out: in the full panel of roughly 83,000, 20% have a hit.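 Values shown are percent growth following 48 h exposure of cells in 96-well plates to a single concentration of compound; below 10 was considered active.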 A number with no mark means an inactive call. Activity calls are given as the source filed them.

Common to all, as to test: NCI-60 one-dose screen, 48 h (100 = growth as untreated, 0 = no growth, -100 = all killed)
Common to all, as to conditions: 10 µM

Experiment [1] concerns HCT-15 colon.
The test system of experiment [2] is HT29 colon.
Experiment [3] deals with SNB-75 CNS.
In experiment [4] the test system is SNB-19 CNS.
For experiment [5], the system named is U251 CNS.
The subject of experiment [6] is PC-3 prostate.
Experiment [7] has as its system SK-MEL-5 melanoma.
The test system of experiment [8] is UACC-62 melanoma.
Experiment [9] has as its system LOX IMVI melanoma.
Experiment [10] has as its system SK-MEL-28 melanoma.
Experiment [11] has as its system SK-MEL-2 melanoma.
The subject of experiment [12] is EKVX NSCLC.
Experiment [13] deals with UO-31 renal.
In experiment [14] the test system is TK-10 renal.
In experiment [15] the test system is ACHN renal.
For experiment [16], the system named is CAKI-1 renal.
The subject of experiment [17] is A498 renal.
In experiment [18] the test system is CCRF-CEM leukemia.
The test system of experiment [19] is MOLT-4 leukemia.
Experiment [20] relates to SN12C renal.

As to `CCCCCCCCCCN=C(c1ccc(N(C)C)cc1)c1ccc(N(C)C)cc1`, the growth in [1] was 12.9%; in [2] it was 9.42% (active); in experiment [3], 33.1%; in experiment [4], 31.8%; in experiment [5], 21.3%; in experiment [6], 30.7%. In addition, the growth in experiment [7] was 0.192% (active); in experiment [8], 31.7%; in [9], 42.1%; in experiment [10], 59.7%; in experiment [11] it was 23.3%; in [12] it was 29.3%. Besides, the growth is 52.8% in experiment [13]; 55.7% in experiment [14]; 43.3% in experiment [15]; 35.7% in experiment [16]; -9.41% (active) in experiment [17]; 28.1% in [18]. Also, the growth in [19] was 24.6%.
For the molecule `CCCCCCCCCCCCc1ccc(C(=O)/C=C/C(=O)O)cc1`, the growth in experiment [1] was -19.4% (active); in [2] it was 27.8%; in experiment [3], 74.5%; in [4] it was 94.4%; in experiment [5] it was 80.1%; in [6] it was 82.9%. Besides, the growth in experiment [7] is 92.1%; in experiment [8], -16.8% (active); in [9], -62.4% (active); in experiment [10], 26.4%; in experiment [11], 93.1%; in [12] it was 99.9%. Besides, the growth was 85.3% in [13]; 68.7% in experiment [14]; 55.9% in experiment [15]; 91.1% in [16]; 81.7% in experiment [17]; -17.6% (active) in [18]. Moreover, the growth in [19] is -15.1% (active).
On to `CC(=O)c1c(O)cc2c3c1OC(C)(C)C1CCC(C)(CC31)O2` (centres undefined), for which the growth was 97.5% in experiment [1]; 90.6% in [2]; 96% in experiment [3]; 98.7% in [4]; 102% in [5]; 88.8% in experiment [6]. Besides, the growth in [7] is 83.1%; in experiment [8], 88.5%; in experiment [9], 97.9%; in [10] it was 111%; in [11] it was 99.2%; in experiment [20] it was 99.6%. Further, the growth in experiment [13] is 77.8%; in [14] it was 110%; in [15], 95.1%; in experiment [16], 89.5%; in experiment [17] it was 76%; in experiment [18], 106%. For the same molecule, the growth in experiment [19] is 78.9%.
`O=C(Nc1ccc(CN2CCOCC2)cc1)c1ccc(-c2cc(Cl)ccc2Cl)o1`: the growth in [1] is 17%; in experiment [2], 2.85% (active); in [3], 48%; in experiment [4], 54.7%; in experiment [5], 32.4%; in [6], 41.4%. Also, the growth was 37.1% in experiment [7]; -56.1% (active) in [8]; 4.07% (active) in experiment [9]; 41.4% in experiment [10]; 55.5% in experiment [11]; 63.4% in [20]. Also, the growth in [13] is 25.4%; in experiment [14], 49.4%; in experiment [15], 41.8%; in experiment [16], 43.5%; in experiment [17], 87.1%; in experiment [18], 38.6%. The growth in [19] is 42.9%.
For the molecule `CC(Oc1ccc(Cl)cc1)c1ccccc1` (centres undefined), the growth was 112% in [1]; 106% in [2]; 97.3% in experiment [3]; 99.7% in experiment [4]; 102% in experiment [5]; 93.4% in experiment [6]. In addition, the growth in [7] is 100%; in experiment [8], 97.6%; in [9], 97.5%; in [10], 106%; in experiment [11], 112%; in [20], 98.1%. For the same molecule, the growth is 77.6% in experiment [13]; 106% in [14]; 125% in experiment [15]; 96.5% in experiment [16]; 119% in experiment [17]; 94.1% in [18].
`Cc1ccc(-c2cc(C(=O)Nc3ccc(S(=O)(=O)N4CCCCC4)cc3)[nH]n2)c(O)c1`: the growth in [1] is 23.5%; in [2], 2.87% (active); in experiment [3] it was 81.6%; in experiment [4] it was 69%; in experiment [5], 39.3%; in experiment [6], 51.8%. The growth was 24.8% in experiment [7]; 36.2% in [8]; 54.3% in experiment [9]; 78.7% in experiment [10]; 80% in [11]; 53.3% in [20]. The growth was 56.2% in experiment [13]; 61.6% in experiment [14]; 66.5% in experiment [15]; 67.3% in [16]; 63.3% in [17]; 45.5% in [18]. Moreover, in experiment [19], the growth was 38.7%.
With `CCOC(=O)c1ccc(NC(=O)Nc2nncs2)cc1`, the growth in experiment [1] was 17.5%; in [2], 1.75% (active); in experiment [3] it was 19.6%; in [4], 58.3%; in [5], 17.3%; in experiment [6] it was 20.7%. Moreover, the growth is -21.2% (active) in experiment [7]; 31.2% in [8]; 13% in experiment [9]; 42.2% in [10]; 37.4% in experiment [11]; 31.2% in experiment [20]. Moreover, the growth in experiment [13] is 34.1%; in [14] it was 45.1%; in experiment [15], 36.1%; in experiment [16] it was 24.9%; in experiment [17] it was -13.3% (active); in [18], 7.54% (active). Besides, in experiment [19], the growth is 11.7%.
`CNCCCNCCCN1C(=O)c2ccc3c4c(ccc(c24)C1=O)C(=O)N(CCCNCc1ccccc1OC)C3=O`: the growth in experiment [1] was 28%; in experiment [2], -23.4% (active); in experiment [3], 15.9%; in experiment [4] it was 36.6%; in experiment [5], 6.5% (active); in experiment [6], 1.85% (active). In addition, the growth was -94.2% (active) in experiment [7]; -42.2% (active) in experiment [8]; -58.3% (active) in experiment [9]; -48.2% (active) in experiment [10]; -49.9% (active) in experiment [11]; 2.51% (active) in experiment [20]. Further, the growth in [13] is 18.2%; in experiment [14] it was -14% (active); in experiment [15], 16.6%; in experiment [16] it was 24.6%; in [17], 28.8%; in experiment [18] it was 4.62% (active).
On to `Cc1ccc([P+](Cc2ccc([N+](=O)[O-])cc2)(c2ccc(C)cc2)c2ccc(C)cc2)cc1`, for which the growth is 96.7% in experiment [1]; 23.1% in [2]; 30.9% in experiment [3]; 57.6% in experiment [4]; 39.6% in experiment [5]; 38.7% in [6]. Besides, the growth in [7] is -12.4% (active); in experiment [8] it was -0.637% (active); in [9] it was 32.4%; in experiment [10], 28.4%; in experiment [11], -21.6% (active); in experiment [20] it was 67.6%. The growth is 70.5% in [13]; 49.1% in experiment [14]; 97.5% in [15]; 94.7% in [16]; 65.6% in experiment [17]; 24.5% in experiment [18]. For the same molecule, the growth in [19] was 52.4%.
